# Shown are actives, neighbours in structure and some others; about 0.95% of the full set was active somewhere.
# Fluorescein fluor – compound autofluorescence in fluorescein spectral region; Compound autofluorescence, 480/540 nm, fluorescein-equivalent; stronger effect = higher value; 59,000 tested, 0.91% active; max fluorescein-equivalent concentration, M; AID 593; in the data active means max fluorescein-equivalent concentration above about 10 nM; inconclusive means between about 1.1 nM and that limit
#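 Library compounds, added at multiple concentrations to pH 8.0 Tris buffer (100 mM), incubate 15 min at room temperature before CCD imaging at 480 nm excitation and 540 nm emission.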
# Texas Red fluor – Texas Red region autofluorescence | AID 587 | 59,000 tested, 0.06% active | Compound fluorescence, Texas Red channel, 547/618 nm; stronger effect = higher value | max dye-equivalent concentration, M; in the data active means max dye-equivalent concentration above about 10 nM; inconclusive means between about 1.1 nM and that limit
#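 Pin-transferred compounds and Texas Red standards go into 100 mM Tris buffer, pH 8.0. After 15 min at room temperature, plates are imaged with 547/618 nm filters. Each value is a dye-equivalent concentration derived from the per-plate dye curve.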
# Rhodamine fluor – compound autofluorescence in rhodamine spectral region; max dye-equivalent concentration, M; AID 594; 59,000 tested, 0.05% active; Rhodamine-region fluorescence, 547/598 nm, Tris buffer; stronger effect = higher value; in the data active means max dye-equivalent concentration above about 11 nM; inconclusive means between about 1.1 nM and that limit
#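 Steps: pin-transfer compounds into pH 8.0 Tris (100 mM), hold 15 min at room temperature, image with a 547/598 nm filter pair, and convert intensities to rhodamine-equivalent concentration using a six-point on-plate rhodamine series.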
# Resorufin fluor – compound fluoresces in the resorufin spectral region. max dye-equivalent concentration, M. Compound fluorescence, resorufin region 547/598 nm, buffer; stronger effect = higher value. 59,000 tested, 0.04% active. AID 588
#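 Compounds in 100 mM Tris, pH 8.0, incubated 15 min at room temperature, then fluorescence read at 547 nm excitation/598 nm emission. Signal converted to dye-equivalent concentration via an on-plate six-point resorufin standard curve, per compound concentration.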
# A488 fluor – compound autofluorescence in A488 spectral region; max dye equivalency, M; 59,000 tested, 0.1% active; AID 591; compound autofluorescence, A488 spectral region, dye equivalency; Compound Type: qHTS ECL - MLSMR
#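 Compounds pin-transferred into 100 mM Tris buffer, pH 8.0, incubated 15 min at room temperature, then imaged with 480 nm excitation/540 nm emission filters. Fluorescence converted to Alexa 488 dye-equivalent concentration via an on-plate six-point A488 standard curve.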
# A647 autofl – compound fluoresces in the A647 spectral region. max dye-equivalent concentration, M. AID 592. Compound fluorescence, A647 channel (570/671 nm), Tris buffer. 59,000 tested, under 10 active;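 further: values scaled relative to a standard on each plate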
#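 Each compound's intrinsic fluorescence at 570 nm excitation and 671 nm emission is measured across its concentration series in 100 mM Tris, pH 8.0, after 15 min at room temperature, and reported relative to an A647 curve.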
# * = called active by the depositor; i = inactive; ? = inconclusive; ! = a repeat was not active. Unless noted, how the calls were made is not given here.
SMILES,Fluorescein fluor,Texas Red fluor,Rhodamine fluor,Resorufin fluor,A488 fluor,A647 autofl
O=C(O)c1ccccc1C1=Nc2ccc(O)cc2Oc2cc(O)ccc21,1.7e-07M*,1.3e-08M*,?,?,?,3.6e-08
CC(C)c1ccc2c(c1)CC[C@@H]1[C@@](C)(CN)CCC[C@@]21C,1.2e-08M*,i,i,i,i,1e-09
Cc1ccc(-c2c3c(=O)n(C)c(=O)n(C)c3c3nnc4ccccc4n23)cc1,1.1e-07M*,i,i,i,?,9e-09
CN1C(=O)c2cccc(NCCCN3C(=O)c4ccccc4C3=O)c2C1=O,6.7e-08M*,i,i,i,?,1e-09
CC1=C(C(=O)O)N2C(=O)[C@@H](NC(=O)[C@@H](N)C3=CCC=CC3)[C@@H]2SC1,?,i,i,i,i,4.8e-08
O=c1nccc(NCc2ccco2)[nH]1,?,?,i,i,i,6.4e-09
O=C1c2ccccc2-c2onc3ccc(NCCCn4ccnc4)c1c23,4.6e-06M*,1.4e-07M*,6.2e-07M*,6.5e-07M*,2.6e-07M*,5.1e-08
N#CC(C(=O)NCCc1ccccc1)c1nc2ccccc2nc1N1CCOCC1 (stereo not drawn),?,i,i,i,i,4.6e-08
COc1cc(/C=c2\s/c(=C(/C#N)C(=O)N3CCCC3)n(-c3ccccc3)c2=O)ccc1O,?,i,i,i,i,1e-09
C#C[C@@]1(O)CC[C@H]2[C@H]3CCC4=Cc5oncc5C[C@]4(C)[C@@H]3CC[C@@]21C,i,i,i,i,i,3.6e-09
CCOc1cccc2cc(C(=O)N3CCc4ccccc43)c(=O)oc12,?,2.3e-08M*,1.1e-08M*,?,i,1e-09
CC(=O)C1(C)OC(N)=C(C#N)C(c2ccccc2)C1(C#N)C#N (stereo not drawn),1.1e-08M*,i,i,i,i,3.2e-09
O=c1c(-c2ccc(Cl)cc2)[n+]([O-])c2ccccc2n1O,1.6e-08M*,i,i,i,i,1e-09
CC(C)N1CC=C2C(C#N)=C(N)C(C#N)(C#N)C(c3ccccc3)C2C1 (stereo not drawn),1.6e-07M*,i,i,i,?,5.5e-08
CCN1C(=O)/C(=C\N2CCCc3ccccc32)SC1=S,2e-08M*,?,i,i,i,2.7e-09
Cc1ccc(C2=C(Cl)C(=O)C(c3ccc(C)cc3)=C(Cl)C2=O)cc1,i,?,i,i,i,6.2e-09
CCN1C(=O)c2cccc3c(NC(=O)c4ccc5c(c4)OCCO5)ccc1c23,5.5e-08M*,i,i,i,?,2.6e-09
Cc1ccc(N2C(=O)[C@@H]3[C@H](C2=O)C2c4ccccc4C=CN2[C@@H]3C(=O)c2ccco2)cc1 (stereo partly drawn),1.1e-08M*,?,i,i,i,1e-09
COc1ccccc1NC(=O)CC1Nc2ccccc2NC1=O (stereo not drawn),i,i,i,i,i,4.7e-09
N#Cc1c(C(F)(F)F)cc(-c2ccccc2)nc1SCc1nc(N)nc(N2CCOCC2)n1,1.6e-08M*,i,i,i,i,1e-09
CNC(=O)c1cc2ccc(OC)cc2oc1=O,1.7e-08M*,i,i,i,i,1e-09
Nc1ccn([C@@H]2O[C@@H](CO)[C@@H](O)[C@H]2O)c(=O)n1,?,i,i,i,i,1e-08
COCCn1c(=O)c(-c2cccs2)nc2cnc(OCc3ccccc3)nc21,i,i,i,i,i,1e-09
COc1cc(Cn2c(N)c(C#N)c3nc4ccccc4nc32)cc(OC)c1,?,i,i,i,i,4.5e-08
CC(=O)N1CC=C2C(C#N)=C(N)C(C#N)(C#N)C(C)C2C1 (stereo not drawn),?,i,i,i,i,1e-09
SMILES,Fluorescein fluor,Texas Red fluor,Rhodamine fluor,Resorufin fluor,A488 fluor,A647 autofl
COc1cccc(Nc2ncc3nc(-c4cccs4)c(=O)n(C[C@H]4CCCO4)c3n2)c1,4.2e-08M*,i,i,i,?,1e-09
O=C(O)c1cn(C2CC2)c2cc(N3CCNCC3)c(F)cc2c1=O,i,i,i,i,i,3.2e-09
CC(=O)[C@@]1(O)Cc2c(O)c3c(c(O)c2[C@H](O[C@H]2C[C@H](N)[C@H](O)[C@H](C)O2)C1)C(=O)c1ccccc1C3=O,4.7e-07M*,?,4.2e-08M*,2.4e-08M*,2.4e-08M*,6.7e-08
Nc1nc(N)c(N=Nc2ccc(C(=O)O)c(O)c2)c(N)n1,1.4e-08M*,i,i,i,i,1e-09
CC(=O)S[C@H]1CC2=CC(=O)CC[C@@]2(C)[C@H]2CC[C@@]3(C)[C@H](CC[C@]34CCC(=O)O4)[C@@H]12,4.9e-08M*,1e-08M*,?,?,?,4.4e-08
CN(C)Cc1ccccc1-c1cc(N(C)C)ncn1,i,i,i,i,i,1.3e-08
COc1cc(/C=C/C(=O)CC(=O)/C=C/c2ccc(O)c(OC)c2)ccc1O,?,i,i,i,i,2.9e-08
Cn1c(=O)c2c(nc(/C=C\c3cccc(Cl)c3)n2C)n(C)c1=O,i,i,i,i,i,2.4e-09
CCn1c(CSc2nnc3ccccn23)nc2cc(C(=O)O)ccc21,1.4e-08M*,1.1e-07M*,7.1e-08M*,4.7e-08M*,i,6.6e-08
Nc1ccc(C(=O)O)c(O)c1,?,i,i,i,i,1e-09
CC(=O)NCCN=C(C)c1sc2ccccc2c1O,?,?,i,i,i,3.7e-08
N#Cc1c(/N=C/c2cccs2)sc2c1CCC2,?,i,i,i,i,2.5e-08
CC(=O)c1c(C)[nH]c(C(=O)CSc2nc3ccccc3c(=O)n2CCCN2CCOCC2)c1C,?,?,i,i,i,7.8e-09
CC(=O)[C@]1(O)CC[C@@H]2[C@H]3C[C@@H](C)C4=CC(=O)CC[C@@]4(C)[C@H]3[C@@H](O)C[C@]21C,i,?,i,i,i,1e-09
C/C(=N\NC(=O)c1ccncc1)c1ccc2ccccc2c1O,3.5e-08M*,i,i,i,?,1.1e-08
CN(C)c1ccc(NC(=O)CCCc2ccccc2)cc1,?,?,i,i,i,3.9e-08
CNc1ncnc2c1ncn2[C@@H]1O[C@@H](CO)[C@H](O)[C@@H]1O,?,i,i,i,i,2.3e-08
CN1/C(=C\P(=O)(N(C)C)N(C)C)C(C)(C)c2ccccc21,?,4.7e-08M*,1.2e-08M*,1e-08M*,i,1e-09
O=C(COC(=O)c1cnccn1)Nc1ccc(Cl)cc1,1.1e-08M*,i,i,i,i,3.2e-09
CCN(CC)c1ccc2cc(C(=O)Nc3ccccn3)c(=O)oc2c1,5.4e-07M*,i,i,i,2.6e-08M*,4.3e-08
C/C(=C\COc1cc(=O)[nH]c2ccccc12)CC[C@@H](O)C(C)(C)O,i,i,i,i,i,1e-09
CC(C)NC(=O)N1CCC2(CC1)CCN(C(=O)c1cccc(F)c1)CC2,i,i,i,i,i,1e-09

# Screening results from PubChem BioAssay.
